Where “and” joins values, the source holds several entries; their conditions need not be identical. Identical values can stand only once. Inconclusive results are not listed. Some structures have more than one record in an assay (separate samples or runs), and their calls can disagree. Calls of active or inactive are those of the source. Unless noted, calls come from the whole dose curve; as a rule, active = well fitted curve in the direction sought with a large enough effect; inconclusive = small, poorly fitted or top-dose-only effect, or another doubt; inactive = no such curve, though single readings can be large; an effect the other way counts as inactive or inconclusive.

For experiment [1], the target named is Cytochrome P450 1A2 (Homo sapiens) (UniProt P05177). Nature of the experiment: p450-cyp1a2 (AID 410; calls by dose curve; note: potency is the fitted concentration of half-maximal effect;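 for activity change, negative = inhibition: -100% = full effect of reference inhibitor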). An outline of the steps: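 Human CYP1A2 (20nM) demethylated Luciferin-ME at its Km (100uM) in 100mM KPO4. After 10 min compound preincubation, NADPH regeneration ran the reaction 60 min at room temperature. Luciferin was read by luminescence, normalized to 57 uM furafylline.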
Cytochrome P450 1A2 (Homo sapiens), sequence (P05177 whole entry, looked up): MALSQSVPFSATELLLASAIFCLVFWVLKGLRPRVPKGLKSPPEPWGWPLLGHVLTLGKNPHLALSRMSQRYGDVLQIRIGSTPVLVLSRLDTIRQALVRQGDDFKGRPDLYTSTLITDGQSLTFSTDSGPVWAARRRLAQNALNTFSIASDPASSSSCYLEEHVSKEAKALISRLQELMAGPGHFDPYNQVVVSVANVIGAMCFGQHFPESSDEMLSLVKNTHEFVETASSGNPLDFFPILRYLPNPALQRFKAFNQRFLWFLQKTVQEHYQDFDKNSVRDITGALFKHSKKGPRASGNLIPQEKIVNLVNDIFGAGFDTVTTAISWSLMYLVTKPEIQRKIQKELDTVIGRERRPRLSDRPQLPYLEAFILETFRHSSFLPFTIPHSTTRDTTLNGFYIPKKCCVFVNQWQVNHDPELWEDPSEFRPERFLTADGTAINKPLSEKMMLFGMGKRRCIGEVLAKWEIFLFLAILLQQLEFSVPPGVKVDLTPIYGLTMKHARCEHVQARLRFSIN

The target in experiment [2] is Glucocorticoid receptor (Homo sapiens) (UniProt P04150). Description: GR-GFP Redistribution (AID 450;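 active = compounds whose dose series gives a full or clear partial fitted curve of increased nuclear translocation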; note: potency is the fitted concentration of half-maximal effect). Particulars: U2OS GR-GFP nuclear translocation, laser cytometry, 2 h.
Glucocorticoid receptor (Homo sapiens), sequence (P04150 whole entry, looked up, the tested form may be a part): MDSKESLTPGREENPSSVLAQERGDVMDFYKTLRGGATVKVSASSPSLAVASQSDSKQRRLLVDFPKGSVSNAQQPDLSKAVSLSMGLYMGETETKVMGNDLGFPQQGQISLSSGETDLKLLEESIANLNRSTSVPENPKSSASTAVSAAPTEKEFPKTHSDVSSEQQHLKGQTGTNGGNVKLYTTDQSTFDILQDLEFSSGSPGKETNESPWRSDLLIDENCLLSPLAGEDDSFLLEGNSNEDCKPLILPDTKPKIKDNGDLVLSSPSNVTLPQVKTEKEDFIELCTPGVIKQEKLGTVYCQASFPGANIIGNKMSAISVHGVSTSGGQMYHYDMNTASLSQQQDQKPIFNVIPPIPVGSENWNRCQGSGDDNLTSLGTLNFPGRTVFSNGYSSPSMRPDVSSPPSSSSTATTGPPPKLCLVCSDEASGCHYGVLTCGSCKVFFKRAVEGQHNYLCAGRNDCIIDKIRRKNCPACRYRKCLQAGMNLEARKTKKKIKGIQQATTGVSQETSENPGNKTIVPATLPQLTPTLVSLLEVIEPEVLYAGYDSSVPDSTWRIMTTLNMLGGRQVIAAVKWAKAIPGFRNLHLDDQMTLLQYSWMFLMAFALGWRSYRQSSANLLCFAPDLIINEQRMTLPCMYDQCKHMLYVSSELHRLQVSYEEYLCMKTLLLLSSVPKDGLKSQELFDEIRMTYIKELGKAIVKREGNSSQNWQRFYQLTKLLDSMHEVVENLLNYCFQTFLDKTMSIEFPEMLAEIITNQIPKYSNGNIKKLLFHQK
For experiment [3] the target is unchanged. Nature of the experiment: GR-EFC Redistribution (AID 451; calls by dose curve; note: potency is the fitted concentration of half-maximal effect). As to conditions: CHO-K1 GR-EFC translocation, beta-gal luminescence, 2 h. An outline of the steps: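 CHO-K1 cells stably expressing nuclear-localized β-gal enzyme acceptor and GR fused C-terminally to the enzyme donor fragment; ligand-driven nuclear translocation restores β-gal by complementation. Compounds titrated up to 46 uM final, 2 h at 37 °C; luminescence read.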

The target of experiment [4] is Mitogen-activated protein kinase 10 (Mus musculus) (UniProt Q61831). Description: JNK3 AlphaScreen Assay (AID 530; active = well fitted curve in either direction with a large enough effect, not every such curve was filed as active;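 note: kinase came from lysate of stimulated human HepG2 cells; signal reports phosphorylation of biotinylated GST-cJun 1-79 at Ser73 with 10 µM ATP; % is set by controls: 0 for no effect and ±100 for the full control effect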). Summed up: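 JNK3 came from HepG2 lysates pre-activated with IL-1beta and TNF-alpha and phosphorylated biotinylated GST-cJun (1-79) at 10 uM ATP, pH 7.6, room temperature. Compounds were titrated. AlphaScreen signal used anti-phospho-cJun (Ser73) antibody.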
In general terms: Alpha assays give light when donor and acceptor beads are brought close together.

Experiment [5] concerns the target 3',5'-cyclic-AMP phosphodiesterase 4B (Homo sapiens) (UniProt Q07343). Nature of the experiment: qHTS Assay for Inhibitors of PDE-IV (AID 607; active = well fitted activation curve with a large enough effect in the main read-out, with a control signal flat, not every such curve was filed as active; note: % of control where 0% means no effect). An outline of the steps: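 ACTOne HEK293 cells carry a modified cAMP-gated CNG channel and express endogenous PDE4; plated 1000 cells/well, compounds up to 22.9 uM final. Membrane-potential dye fluorescence (ex 535/em 590) was read; parental cells received 10 uM forskolin + 100 uM RO 20-1724.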
For orientation: qHTS replaces the single test concentration by a dilution series.

A short description of experiment [6]: qHTS Assay for Lipid Storage Modulators (AID 1519; calls by dose curve). As to conditions: Drosophila S3 cells, BODIPY lipid droplet/cell ratio, laser cytometry, cells loaded with oleic acid; for activity change, negative = inhibition: at 57.5 µM (top of the series). An outline of the steps:
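Cells seeded at 5,000 per well were treated with compounds over a concentration series and loaded with oleic acid (400 uM, as added). Lipid droplet fluorescence (488 nm excitation, 500-530 nm channel) was read by laser-scanning cytometry and normalized to 20 uM Triacsin C.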

The target in experiment [7] is Ubiquitin carboxyl-terminal hydrolase 1 (Homo sapiens) (UniProt O94782). Nature of the experiment: Inhibitors of USP1/UAF1: Pilot qHTS (AID 504865).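 Note: rhodamine fluorescence freed from ubiquitin-rhodamine substrate followed over time; top concentration of the series differs between compounds; % is set by controls: 0 for no effect and ±100 for the full control effect; nearly all actives have a fitted effect of over 35% in size.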 An outline of the steps: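 Kinetic fluorescence assay: 1nM USP1/UAF1, 15 min compound preincubation, then 150nM Ub-Rho; 480/540 nm.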
Ubiquitin carboxyl-terminal hydrolase 1 (Homo sapiens), sequence (O94782 whole entry, looked up): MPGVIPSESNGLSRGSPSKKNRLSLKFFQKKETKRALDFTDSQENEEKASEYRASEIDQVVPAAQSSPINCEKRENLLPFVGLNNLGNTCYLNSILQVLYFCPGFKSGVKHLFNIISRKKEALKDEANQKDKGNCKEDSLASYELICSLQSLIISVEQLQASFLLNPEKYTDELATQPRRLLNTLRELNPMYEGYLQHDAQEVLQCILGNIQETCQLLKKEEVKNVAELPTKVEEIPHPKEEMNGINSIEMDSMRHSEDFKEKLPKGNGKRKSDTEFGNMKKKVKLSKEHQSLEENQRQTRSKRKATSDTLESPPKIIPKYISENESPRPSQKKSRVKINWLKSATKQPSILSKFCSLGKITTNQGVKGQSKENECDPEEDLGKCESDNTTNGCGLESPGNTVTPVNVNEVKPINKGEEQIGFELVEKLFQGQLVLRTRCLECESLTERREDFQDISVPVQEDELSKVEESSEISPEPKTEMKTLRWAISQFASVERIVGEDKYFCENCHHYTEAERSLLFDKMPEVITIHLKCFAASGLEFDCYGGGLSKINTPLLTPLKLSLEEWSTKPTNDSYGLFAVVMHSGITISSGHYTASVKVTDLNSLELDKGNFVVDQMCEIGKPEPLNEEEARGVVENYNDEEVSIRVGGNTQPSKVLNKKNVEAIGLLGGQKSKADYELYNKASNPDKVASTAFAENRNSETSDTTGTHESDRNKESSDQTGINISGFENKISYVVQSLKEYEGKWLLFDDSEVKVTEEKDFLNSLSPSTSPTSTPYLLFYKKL
Experiment [8] addresses DNA dC->dU-editing enzyme APOBEC-3G (Homo sapiens) (UniProt Q9HC16). Nature of the experiment: qHTS for inhibitors of Vif-A3G interactions: Validation (AID 588379). Note: 0% is about no effect. Summed up: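 HeLa cells stably expressing Vif and A3G-eYFP, 700 cells/well, incubated overnight at 37 deg C, then exposed to compound overnight at 37 deg C. Inhibition of Vif-mediated degradation read as increased yellow fluorescence (Ex 488/Em 500-530) by laser-scanning cytometry.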

Experiment [9] has as its system Zika virus NS2B-NS3 protease. Description: Primary screen GU AMC qHTS for Zika virus inhibitors (AID 1347154).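 Note: 0% = no-inhibitor control and -100% = no-enzyme control; nearly all actives have a fitted effect of over 70% in size.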 Summed up:
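Unlinked Zika NS2B hydrophilic domain/NS3 protease domain noncovalent complex (25 nM final) in 10 mM Tris-HCl pH 8.0, 0.01% Tween 20, with AMC peptide substrate. Fluorescence (ex 340, em 450 nm) change over 15 min, room temperature; percent inhibition fitted to 4-parameter Hill equation.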

Experiment [10] is described as follows: Primary qHTS for small molecule stabilizers of the endoplasmic reticulum resident proteome: Secreted ER Calcium Modulated Protein (SERCaMP) assay (AID 1508630). Note: % is set by controls: 0 for no effect and ±100 for the full control effect. An outline of the steps:
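GLuc-SERCaMP-expressing SH-SY5Y cells, pretreated 16 h with compound, are challenged with thapsigargin to empty ER calcium stores; after 4 h, coelenterazine is added directly to the medium and luminescence is imaged.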

The target of experiment [11] is Guanine nucleotide-binding protein G(i) subunit alpha-1 (Homo sapiens) (UniProt P63096). Description: qHTS Assay for Inhibitors of RGS12 GoLoco Motif Activity (Green Fluorophore) (AID 879).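 Note: 0% = labeled peptide with Gαi1 and full inhibition = labeled peptide alone without protein; negative values mean loss of peptide binding seen as reduced polarization.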 Summed up: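 Fluorescence polarization assay: 50 nM Gαi1 with 10 nM FITC-labeled RGS12 GoLoco peptide in 10 mM Tris pH 7.5, 150 mM NaCl, 0.1 mM GDP, 0.05% NP40, 10 min at room temperature with compound.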
Guanine nucleotide-binding protein G(i) subunit alpha-1 (Homo sapiens), sequence (P63096 whole entry, looked up): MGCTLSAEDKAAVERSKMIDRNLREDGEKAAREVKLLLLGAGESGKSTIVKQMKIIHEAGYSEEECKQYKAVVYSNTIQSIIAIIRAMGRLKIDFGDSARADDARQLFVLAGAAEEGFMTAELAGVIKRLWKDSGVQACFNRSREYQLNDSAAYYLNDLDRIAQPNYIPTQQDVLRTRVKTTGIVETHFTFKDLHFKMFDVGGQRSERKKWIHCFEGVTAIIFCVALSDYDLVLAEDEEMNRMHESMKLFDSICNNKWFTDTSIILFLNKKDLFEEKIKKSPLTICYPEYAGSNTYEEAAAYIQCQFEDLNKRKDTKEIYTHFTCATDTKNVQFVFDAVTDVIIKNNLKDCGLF

Experiment [12] in a line: qHTS Assay for Identification of Small Molecule Agonists for Thrombopoietin (TPO) Signaling Pathway (AID 917). Note: % is set by controls: 0 for no effect and ±100 for the full control effect. Summed up: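 We measured Glycoprotein IIb promoter–luciferase output in IL-3-starved Ba/F3 murine cells expressing the human TPO receptor after 24 hrs at 37 C with compounds and 26 pM TPO.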
In experiment [13] the target is Pyruvate kinase (Leishmania mexicana) (UniProt Q27686). Nature of the experiment: qHTS Validation Assay for Inhibitors of Leishmania Mexicana Pyruvate Kinase (AID 945).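 Note: 0% = DMSO only neutral control wells.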 Summed up: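 The enzyme is a highly purified E451W mutant of LmPYK used at 0.2 nM. It converts 0.5 mM PEP and 0.1 mM ADP over 1 h at room temperature; product ATP is quantified by luciferase luminescence relative to DMSO controls.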
Pyruvate kinase (Leishmania mexicana), sequence (Q27686 2-499 E452W): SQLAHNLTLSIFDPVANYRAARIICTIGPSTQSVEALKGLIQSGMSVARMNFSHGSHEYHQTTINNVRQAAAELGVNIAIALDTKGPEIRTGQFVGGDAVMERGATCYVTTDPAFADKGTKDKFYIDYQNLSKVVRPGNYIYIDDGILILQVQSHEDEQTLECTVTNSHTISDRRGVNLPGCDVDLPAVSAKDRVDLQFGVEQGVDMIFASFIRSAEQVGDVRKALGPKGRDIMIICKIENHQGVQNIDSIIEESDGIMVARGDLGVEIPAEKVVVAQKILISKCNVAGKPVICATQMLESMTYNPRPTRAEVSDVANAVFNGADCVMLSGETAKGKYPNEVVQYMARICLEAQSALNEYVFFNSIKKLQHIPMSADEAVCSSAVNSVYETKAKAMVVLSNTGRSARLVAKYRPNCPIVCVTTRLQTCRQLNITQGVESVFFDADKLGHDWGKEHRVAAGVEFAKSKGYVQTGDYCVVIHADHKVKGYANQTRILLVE

Experiment [14] addresses Pyruvate kinase PKM (Homo sapiens) (UniProt P14618). Nature of the experiment: qHTS Assay for Activators of Human Muscle Pyruvate Kinase (AID 954; active = well fitted curve in the direction sought with a large enough effect, not every such curve was filed as active;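 note: 0% = uninhibited enzyme and -100% = no enzyme or full thiadiazolimine inhibition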). Summed up: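 Luminescence from a luciferase ATP-detection/stop reagent reported PKM2 activity. Reactions contained 0.1 nM purified human enzyme, 0.5 mM PEP, 0.1 mM ADP and 7 mM MgCl2 at pH 7.2, run 1 h at RT.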
The target in experiment [15] is alpha-glucosidase (Oryza sativa, rice) (UniProt Q653V4). Nature of the experiment: Counterscreen for Glucocerebrosidase Inhibitors: qHTS Assay for Rice alpha-Glucosidase at pH 5.0 (AID 997).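 Note: 0% = full activity with enzyme and -100% = basal without enzyme.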 An outline of the steps: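 Rice alpha-glucosidase (4 nM final) with 400 uM 4-methylumbelliferyl-alpha-D-glucopyranoside in citrate buffer pH 5.0, 20 min at room temperature, stopped at pH 10; fluorescence 365/440 nm, compounds 0.7 nM–77 uM, AC50 from Hill fits.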
On the technique in general: A counterscreen serves to expose hits that act by an unwanted route or on another target.

Experiment [16] is described as follows: AP1 Signaling Pathway (AID 357; active = well fitted curve in either direction with a large enough effect, not every such curve was filed as active; note: % is set by controls: 0 for no effect and ±100 for the full control effect). As to conditions: ME-180 (cervical carcinoma) AP-1-bla reporter, EGF-induced, beta-lactamase ratio, 5 h; at 38 µM (top of the series). An outline of the steps: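 Read-out was the 460nm/530nm emission ratio (excitation 405nm) after CCF4 loading for 2.5 hours at room temperature. Cells carried an AP-1-driven beta-lactamase reporter, were stimulated with EC50 EGF plus compound for 5 hours, and AC50 values came from titrations.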

Experiment [17] is described as follows: NFAT Signaling Pathway (AID 444; active = well fitted curve in either direction with a large enough effect, not every such curve was filed as active). As to conditions: Jurkat NFAT-bla M1, carbachol, beta-lactamase ratio, 5 h; at 38 µM (top of the series). Summed up: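 Jurkat cells carrying an NFAT-driven β-lactamase reporter and co-transfected muscarinic M1 receptor were treated with compound plus carbachol (1 uM final, an EC50 level) for 5 h at 37 °C. CCF4 loading followed for 1 h at RT; 460/530 nm ratio gave %activity.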

In experiment [18] the target is Cytochrome P450 2C19 (Homo sapiens) (UniProt P33261). Nature of the experiment: qHTS Assay for Inhibitors and Substrates of Cytochrome P450 2C19 (AID 899). Note: % is set by controls: 0 for no effect and ±100 for the full control effect; nearly all actives have a fitted effect of over 60% in size. An outline of the steps: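 NADPH-dependent conversion of Luciferin-H EGE (10uM, at KM) by 5nM enzyme in 50mM KPO4, 60 min at 37C following 10 min compound preincubation. Stopped with luciferin detection buffer; luminescence read after 20 min.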

Experiment [19] addresses Cytochrome P450 3A4 (Homo sapiens) (UniProt P08684). Nature of the experiment: qHTS Assay for Activators of Cytochrome P450 3A4 (AID 885). Note: nearly all actives have a fitted effect of over 65% in size. An outline of the steps:
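20nM CYP3A4 + 25uM Luciferin-PPXE (=KM), 200mM KPO4; cpd 10 min RT; NADPH regen, 60 min RT; stop w/ detection buffer, 20 min; luminescence. Normalized to 57 uM ketoconazole.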

[20] abbreviates: measured here: cell count channel max response.
[21] abbreviates: measured here: lipid channel max response.

Cytochrome P450 3A4 (Homo sapiens), sequence (P08684 whole entry, looked up): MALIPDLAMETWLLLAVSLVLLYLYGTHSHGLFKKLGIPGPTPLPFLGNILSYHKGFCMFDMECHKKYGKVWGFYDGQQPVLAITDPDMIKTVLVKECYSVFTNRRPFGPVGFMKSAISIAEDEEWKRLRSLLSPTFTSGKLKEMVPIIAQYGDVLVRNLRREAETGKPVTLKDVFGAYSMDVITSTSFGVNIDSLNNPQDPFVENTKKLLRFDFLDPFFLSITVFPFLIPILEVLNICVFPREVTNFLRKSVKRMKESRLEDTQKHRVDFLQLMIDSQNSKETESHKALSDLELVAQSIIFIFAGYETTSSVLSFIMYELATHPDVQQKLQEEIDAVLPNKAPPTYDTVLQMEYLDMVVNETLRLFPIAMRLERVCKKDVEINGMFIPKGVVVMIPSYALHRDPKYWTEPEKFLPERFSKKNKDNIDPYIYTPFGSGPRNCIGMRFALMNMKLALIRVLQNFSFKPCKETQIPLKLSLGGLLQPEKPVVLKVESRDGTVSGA
DNA dC->dU-editing enzyme APOBEC-3G (Homo sapiens), sequence (Q9HC16 whole entry, looked up): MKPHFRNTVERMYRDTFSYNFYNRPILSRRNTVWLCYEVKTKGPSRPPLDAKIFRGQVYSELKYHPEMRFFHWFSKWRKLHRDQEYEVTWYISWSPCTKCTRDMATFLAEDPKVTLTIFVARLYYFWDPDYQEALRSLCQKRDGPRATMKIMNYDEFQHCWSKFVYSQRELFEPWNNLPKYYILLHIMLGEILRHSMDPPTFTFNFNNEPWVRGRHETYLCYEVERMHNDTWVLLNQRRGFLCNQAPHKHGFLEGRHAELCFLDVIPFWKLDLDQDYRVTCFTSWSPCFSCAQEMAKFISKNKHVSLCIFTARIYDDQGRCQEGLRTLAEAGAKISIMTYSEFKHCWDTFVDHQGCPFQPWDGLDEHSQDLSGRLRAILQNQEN
3',5'-cyclic-AMP phosphodiesterase 4B (Homo sapiens), sequence (Q07343 whole entry, looked up): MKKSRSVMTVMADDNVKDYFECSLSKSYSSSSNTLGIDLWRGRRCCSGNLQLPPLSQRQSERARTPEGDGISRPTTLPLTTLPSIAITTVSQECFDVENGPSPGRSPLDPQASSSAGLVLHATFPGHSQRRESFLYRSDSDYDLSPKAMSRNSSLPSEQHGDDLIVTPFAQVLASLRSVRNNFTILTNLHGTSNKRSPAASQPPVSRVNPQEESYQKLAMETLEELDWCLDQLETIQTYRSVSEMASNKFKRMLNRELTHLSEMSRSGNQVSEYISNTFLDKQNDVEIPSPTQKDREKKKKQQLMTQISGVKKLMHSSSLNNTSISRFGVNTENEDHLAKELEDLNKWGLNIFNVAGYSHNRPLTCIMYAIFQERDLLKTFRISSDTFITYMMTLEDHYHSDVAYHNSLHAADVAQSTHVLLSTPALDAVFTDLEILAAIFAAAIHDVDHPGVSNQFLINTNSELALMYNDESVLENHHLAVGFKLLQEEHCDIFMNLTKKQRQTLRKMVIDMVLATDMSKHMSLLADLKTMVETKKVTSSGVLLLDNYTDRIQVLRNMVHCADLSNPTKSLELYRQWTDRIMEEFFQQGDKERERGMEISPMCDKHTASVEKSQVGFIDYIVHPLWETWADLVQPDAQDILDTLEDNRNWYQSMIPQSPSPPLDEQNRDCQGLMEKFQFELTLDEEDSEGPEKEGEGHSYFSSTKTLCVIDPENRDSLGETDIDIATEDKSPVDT

As to `N[C@](CC1c2ccccc2Oc2ccccc21)(C(=O)O)[C@@H]1C[C@@H]1C(=O)O`, the Potency in experiment [1] is 31.6 µM (active); in [2] it was > 46 µM (inactive); in experiment [3] it was > 46 µM (inactive). In addition, the Potency result in experiment [4], in experiment [5], in [7], in experiment [8], in experiment [9] and in [10] was “inactive” each time. In addition, the activity change, negative = inhibition in [6] was 5.89% (inactive). The results for the max response in experiment [6] (setting [20]) and in experiment [6] (setting [21]) were 12.4% and 20%, respectively.
For the compound `N[C@H](C(=O)O)[C@@H]1C[C@@H]1C(=O)O`, the Potency result in experiment [1], in experiment [4], in experiment [5], in [12], in experiment [13] and in [7] was “inactive” in each case. In addition, the Potency result in [8], in experiment [9] and in experiment [10] was “inactive” in each case. In addition, the Potency in experiment [2] and in experiment [3] was > 46 µM (inactive) throughout. Also, the call in experiment [11], in experiment [14] and in experiment [15] was inactive. The activity change, negative = inhibition in experiment [6] is 0.571% (inactive) and -0.444% (inactive). The max response in [6] (setting [20]) was -21% and 5.3%; in experiment [6] (setting [21]) it was -19.5% and 5.06%.
In the case of `NC[C@](O)(CS(=O)(=O)O)c1ccc(Cl)cc1`, the activity change, negative = inhibition was 6.15% (inactive) in experiment [16], -5.4% (inactive) in experiment [17] and -5.03% (inactive) in experiment [6]. Moreover, the Potency result in experiment [1] was “inactive and 31.6 µM (active)”; in [2], > 46 µM (inactive); in experiment [3] it was > 46 µM (inactive). Besides, the Potency entry in experiment [4], in experiment [5], in experiment [18], in [12], in [13] and in experiment [8] was “inactive” throughout. Moreover, the Potency entry in [9] and in [10] was “inactive” in each case. Also, the outcome in experiment [11], in experiment [14] and in experiment [15] was inactive. Further, the max response in experiment [6] (setting [20]) was 11.5%; in experiment [6] (setting [21]), 9.5%.
As to `N[C@H](C(=O)O)c1nn[nH]n1`, the Potency result in experiment [1], in experiment [4], in experiment [5], in [7], in experiment [8] and in experiment [9] was “inactive” each time. In experiment [10], the Potency result was “inactive”. For the same compound, the Potency in experiment [2] and in experiment [3] was > 46 µM (inactive) in each case. For the same compound, the activity change, negative = inhibition in experiment [6] was 1.12% (inactive). Also, the max response in [6] (setting [20]) is -0.925%; in experiment [6] (setting [21]), -0.771%.
Turning to `COc1cc(N)c(Cl)cc1C(=O)CCC1CCN(CCNS(C)(=O)=O)CC1`, the Potency entry in experiment [1], in [4], in [5], in [19], in experiment [7] and in experiment [8] was “inactive” each time. Besides, the Potency entry in experiment [9] and in experiment [10] was “inactive” each time. In addition, the Potency in [2] and in experiment [3] was > 46 µM (inactive) each time. Further, in experiment [6], the activity change, negative = inhibition is 6.39% (inactive). The max response in [6] (setting [20]) came out at 24.1%; in [6] (setting [21]) it was 32.4%.
As to `CCS(=O)(=O)N(C)[C@@H]1c2cc(C#N)ccc2OC(C)(C)[C@H]1O`, the Potency in experiment [1] was 20 µM (active) and inactive; in experiment [2], > 46 µM (inactive); in [3] it was > 46 µM (inactive). The Potency entry in [5], in experiment [19], in experiment [7], in [8], in experiment [9] and in experiment [10] was “inactive” throughout. Moreover, the activity change, negative = inhibition in experiment [6] is 2.68% (inactive) and 2.28% (inactive). The max response in experiment [6] (setting [20]) was 17.8% and 15.2%; in experiment [6] (setting [21]), 22.1% and 18.9%.

The values are drawn from PubChem BioAssay (NCATS).
